Data on 40 compounds can be found in PubChem BioAssay (NCI).

Structures are written as SMILES. The panel holds about 83,000 compounds, 20% with a hit somewhere; the sample as a whole holds those more often.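 Plates (96-well) were seeded with cells, treated with compound at one concentration, and incubated for 48 hours before percent growth was determined.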 The source made the active and inactive calls. The calls were made as follows: active = growth percent below 10; inactive = the rest.

This test has as its system HL-60(TB) leukemia. As to the kind of experiment: NCI-60 one-dose screen, 48 h (100 = growth as untreated, 0 = no growth, -100 = all killed). The conditions noted are these: 10 µM unless noted.
With `CC(=O)Nc1ccc2c(c1)Cc1c(F)cccc1-2`, the growth was 97.7% (inactive). For `CCOc1cc2c(Cl)ncnc2c(OCC)c1OCC` the value was -16.4% (active); for `CC(C)(C)OC(=O)NCCc1ccc(N=C=S)cc1`, 19.8% (inactive); for `C#CCOc1ccc2ncnc(NCc3cccc(NC(=O)CCl)c3)c2c1`, 19.5% [8.25 µM] (inactive). For `O=S(=O)(OCCOS(=O)(=O)c1ccccc1)c1ccccc1` the value was 92.5% (inactive); for `OCCOCC(F)(F)F`, -0.411% (active); for `CCCCN(CCCC)CCCCCCCCC(O)c1cc2ccccc2c2ccccc12` (stereo not given), 28.5% (inactive). Regarding `c1ccc(CN=C(NCc2ccccc2)NCc2ccccc2)cc1`, the growth was 49.9% (inactive). In the case of `O=C(Nc1cccc(Cl)c1)c1cc(N=Nc2ccc([N+](=O)[O-])cc2Cl)ccc1O`, the growth was 38.2% (inactive). With `COc1cc(Br)c(OC)cc1Br`, the growth was 109% (inactive). Under `O=C(O)c1ccnc(Br)c1` stands 96.5% (inactive); under `CN(C)c1ccc2cc(-c3ccccc3F)c(N)nc2c1`, 5.36% (active).

Consider `COc1ccc2c(O)c(/C=C3\N=Nc4nc(C)ccc43)oc2c1CC1CCNCC1`, for which the growth was 94.3% (inactive). As to `Cc1ccc(/C=C2\COc3ccc(O)c(O)c3C2=O)cc1`, the growth is -15% (active). Under `CCCN1C(=O)/C(=c2\sc3n(c2=O)NC2C(N=3)N(CC)C(=O)N2CC)c2ccccc21` (stereo not given) stands -18.4% (active). With `Cc1ccc(Cn2cc(COc3ccc4c5ccnc(C)c5n(CCCc5ccccc5)c4c3)nn2)cc1`, the growth is 77.6% (inactive). For `N#CCCN=Nc1c(O)[nH]c2ccc([N+](=O)[O-])cc12` the value was 96.6% (inactive). As to `O=Nc1ccc(NC(=O)Nc2ccc([N+](=O)[O-])cc2)cc1`, the growth is 89.8% (inactive). Consider `CS(=O)(=O)c1nnc(-c2ccccc2)s1`, for which the growth is 64.8% (inactive). Under `Oc1c(C(Nc2ccccc2)c2ccccc2)ccc2cccnc12` (stereo not given) stands 15.7% (inactive); under `CC#Cc1nc(Nc2cc(C)[nH]n2)c2ccccc2n1`, 4.13% [100 µM] (active). Regarding `CCOC(=O)C1=C(C)c2ccc(OC)c(OC)c2C1`, the growth is 106% (inactive).

Regarding `NS(=O)(=O)c1ccc(N2N=C(c3ccc(Br)cc3)CC2c2cn(-c3ccccc3)nc2-c2ccc(Cl)cc2)cc1` (stereo not given), the growth is 89.6% (inactive). Under `CCOC(=O)Nc1ccc(-c2ccc3c(c2)NC(=O)/C3=C\c2ccc[nH]2)cc1` stands 98.5% (inactive).

Consider `Cc1ccc(C)c(NC(=O)c2sc3c(=O)[nH]cnc3c2C)c1`, for which the growth was 65.4% (inactive).

Regarding `COc1cccc(Cc2cc(-c3ccccc3)nn(CC(=O)c3ccccc3)c2=O)c1`, the growth is 69.4% (inactive). Under `CC(C)(C)c1ccc(O)c(C2CCCCC2)c1` stands 67.4% (inactive); under `COc1ccc(C(=O)c2nccc3cc(OC)c(OC)cc23)cc1OC`, 102% (inactive).

Regarding `CCCCCCCCCCN=C(c1ccc(N(C)C)cc1)c1ccc(N(C)C)cc1`, the growth was 11.2% (inactive). For `Fc1ccc(NCc2nnc(-c3ccc(Cl)cc3)o2)cc1` the value was 69.5% (inactive); for `COc1ccc(C2=NN(C(C)=O)C(c3cccc(Nc4ccnc5cc(Cl)ccc45)c3)C2)cc1` (stereo not given), 57.2% (inactive); for `O=C(/C=C/C12c3ccccc3C(c3ccccc31)C1C(=O)NC(=O)C12)c1ccccn1` (stereo not given), -11.5% (active). Consider `CCn1c(Sc2nnc(NC(C)=O)s2)nc2c1c(=O)n(C)c(=O)n2C`, for which the growth is 124% (inactive). Regarding `COc1ccc(-c2onc(N)c2-c2cc(OC)c3c(c2)OCO3)cc1`, the growth was -31.4% (active). As for `NS(=O)(=O)c1ccc(-n2ncc3c(N/N=C/c4ccccc4)ncnc32)cc1`, the growth was 83.1% (inactive).

In the case of `Cc1cn(-c2cc(NC(=O)c3cncc(C#Cc4c(N)ncc5ccc(F)cc45)c3)cc(C(F)(F)F)c2)cn1`, the growth was 9.54% (active).

Regarding `Cc1ccc(-c2nc(C(Cl)Cl)n3nc(-c4ccccc4)cc3n2)cc1`, the growth was 61.3% (inactive).

With `OC(c1cc2cc(Br)ccc2c2cc(Br)ccc12)C1CCCCN1` (stereo not given), the growth was -61.8% (active). Under `COc1cc(/C=C2\CN(S(=O)(=O)c3ccc(C)cc3)C/C(=C\c3cc(CN4CCCCC4)c(O)c(OC)c3)C2=O)cc(CN2CCCCC2)c1O` stands -37.2% (active); under `Cc1nc(Nc2ccc(S(=O)(=O)Nc3cc(C)on3)cc2)c2ccccc2n1`, 101% (inactive).
